Experimental data reported in PubChem BioAssay (NCATS).
Results filed as inconclusive are left out. Calls of active or inactive are those of the source. Calls come from the whole dose curve; as a rule, active = well fitted curve in the direction sought with a large enough effect; inconclusive = small, poorly fitted or top-dose-only effect, or another doubt; inactive = no such curve, though single readings can be large; an effect the other way counts as inactive or inconclusive.

Tests used:
CRL-7250 = normal cell line; experiment: Cytotoxic Profiling of Annotated Libraries Using Quantitative High-Throughput Screening (AID 1296008); settings: Five cell lines viability, CellTiter-Glo ATP luminescence, 48-72 h; max response: stronger effect = lower value; note: nearly all actives have a fitted effect of over 60% in size; for max response: % is set by controls: 0 for no effect and ±100 for the full control effect
Method in brief: (§1)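 Cytotoxicity was measured as CellTiter-Glo ATP luminescence, read after 10 min at room temperature. Compound treatment of the cells lasted 48 or 72 hr at 37 degrees Celsius in a qHTS format.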

HEK293 = experiment: as above; settings: Five cell lines viability, CellTiter-Glo ATP luminescence, 48-72 h; max response: stronger effect = lower value
Method in brief: as §1

HaCat = experiment: as above; settings: Five cell lines viability, CellTiter-Glo ATP luminescence, 48-72 h; max response: stronger effect = lower value
Method in brief: as §1

KB-3-1 = experiment: as above; settings: Five cell lines viability, CellTiter-Glo ATP luminescence, 48-72 h; max response: stronger effect = lower value
Method in brief: as §1

NIH3T3 [1] = experiment: as above; settings: Five cell lines viability, CellTiter-Glo ATP luminescence, 48-72 h; max response: stronger effect = lower value
Method in brief: as §1

NIH3T3 [2] = experiment: qHTS assay to identify novel small-molecules to repurpose for Merkel cell carcinoma treatment (AID 1296009); settings: MCC and control cell lines, CellTiter-Glo viability, 72 h; at 44.8 µM (top of the series) unless noted; note: nearly all actives have a fitted effect of over 60% in size
Method in brief: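 After compound transfer in DMSO, plates were kept 72 hr at 37 degree celsius. Luminescent ATP signal from CellTiter-Glo served as viability measure, normalized against DMSO and no-cell controls.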

C33A = experiment: Primary qHTS to identify gynecologic anti-cancer compounds using libraries of approved drugs and bioactive compounds (AID 1345084); settings: Gynecologic cancer cell panel viability, ATPlite luminescence, 48 h; series mostly up to 57.5 µM; note: % is set by controls: 0 for no effect and ±100 for the full control effect; nearly all actives have a fitted effect of over 55% in size
Method in brief: (§2)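 In this quantitative HTS, cell killing is estimated from loss of ATP-dependent luciferase light. Cells see five compound concentrations over a 48 h exposure.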

CAOV3 = experiment: as above; settings: Gynecologic cancer cell panel viability, ATPlite luminescence, 48 h; series mostly up to 57.5 µM
Method in brief: as §2

CASKI = experiment: as above; settings: Gynecologic cancer cell panel viability, ATPlite luminescence, 48 h; series mostly up to 57.5 µM
Method in brief: as §2

Es-2 = experiment: as above; settings: Gynecologic cancer cell panel viability, ATPlite luminescence, 48 h; series mostly up to 57.5 µM
Method in brief: as §2

HeLa = experiment: as above; settings: Gynecologic cancer cell panel viability, ATPlite luminescence, 48 h; series mostly up to 57.5 µM
Method in brief: as §2

Hek293T = experiment: as above; settings: Gynecologic cancer cell panel viability, ATPlite luminescence, 48 h, control line for the selectivity index; series mostly up to 57.5 µM
Method in brief: as §2

JEG-3 = experiment: as above; settings: Gynecologic cancer cell panel viability, ATPlite luminescence, 48 h; series mostly up to 57.5 µM
Method in brief: as §2

COc1cc(/C=C/C(=O)OCC2OC(OC3(CO)OC(CO)C(O)C3O)C(O)C(O)C2O)ccc1O (centres undefined)
inactive: max response (CRL-7250) 0.86% | max response (HEK293) 0.768% | max response (HaCat) 2.88% | outcome (KB-3-1) | outcome (NIH3T3 [1]) | outcome (NIH3T3 [2]) inactive [at 17.4 µM] | Potency (C33A) | Potency (CAOV3) | outcome (CASKI) | Potency (Es-2) | Potency (HeLa) | Potency (Hek293T) | Potency (JEG-3)

COC(=O)[C@]1(C)CCC[C@@]2(C)[C@@H]3CC[C@@H]4C[C@@]3(CC[C@@H]21)C[C@H]4C(=O)O
inactive: max response (CRL-7250) -6.63% | max response (HEK293) 0.134% | max response (HaCat) 0.436% | max response (KB-3-1) 9.78% | outcome (NIH3T3 [1]) | outcome (NIH3T3 [2]) | Potency (C33A) | Potency (CAOV3) | outcome (CASKI) | Potency (Es-2) | Potency (HeLa) | Potency (Hek293T) | Potency (JEG-3)

C=C1C(=O)OC2CC(COC(=O)C(C)C)=C(C(C)CCCOC(C)=O)[C@@H](OC(C)=O)C12 (some centres undefined)
inactive: max response (CRL-7250) -4.9% | max response (HEK293) 5% | max response (HaCat) 4.28% | outcome (KB-3-1) | outcome (NIH3T3 [1]) | outcome (NIH3T3 [2]) inactive [at 17.4 µM] | Potency (C33A) | Potency (CAOV3) | outcome (CASKI) | Potency (Es-2) | Potency (HeLa) | Potency (Hek293T) | Potency (JEG-3)

C=C1C[C@@]2(O)O[C@@]3(C[C@H]2C(C)C)[C@@H](C)CC[C@@H]13
inactive: outcome (CRL-7250) | max response (HEK293) -11.6% | max response (HaCat) -13.2% | max response (KB-3-1) 9.57% | outcome (NIH3T3 [1]) | outcome (NIH3T3 [2]) | Potency (C33A) | Potency (CAOV3) | outcome (CASKI) | Potency (Es-2) | Potency (HeLa) | Potency (Hek293T) | Potency (JEG-3)

C[C@H]1[C@@H](O)[C@H](O)C2[C@]3(C)C([C@@H](O)[C@H]4OC(=O)[C@@H]1[C@@]24C)[C@](C)(O)C=C[C@H]3O[C@@H]1O[C@H](CO)[C@@H](O)[C@H](O)[C@H]1O (some centres undefined)
inactive: max response (CRL-7250) 0.954% | max response (HEK293) -1.06% | max response (HaCat) -2.23% | max response (KB-3-1) 8.84% | outcome (NIH3T3 [1]) | outcome (NIH3T3 [2]) inactive [at 17.4 µM] | Potency (C33A) | Potency (CAOV3) | outcome (CASKI) | Potency (Es-2) | Potency (HeLa) | Potency (Hek293T) | Potency (JEG-3)

Cc1cc(CO)c(O)c(C(=O)CC2CC(=O)NC(=O)C2)c1
inactive: outcome (CRL-7250) | max response (HEK293) 4.74% | max response (HaCat) -10.8% | outcome (KB-3-1) | outcome (NIH3T3 [1]) | outcome (NIH3T3 [2]) | Potency (C33A) | Potency (CAOV3) | outcome (CASKI) | Potency (Es-2) | Potency (HeLa) | Potency (Hek293T) | Potency (JEG-3)

CC1=C2C(=O)C=C(CO[C@@H]3O[C@H](CO)[C@@H](O)[C@H](O)[C@H]3O)[C@@H]2[C@H]2OC(=O)[C@H](C)[C@@H]2[C@@H](O)C1
inactive: outcome (CRL-7250) | max response (HEK293) -50.9% | max response (HaCat) 0.75% | max response (KB-3-1) 2.15% | outcome (NIH3T3 [1]) | outcome (NIH3T3 [2]) inactive [at 17.4 µM] | Potency (C33A) | Potency (CAOV3) | outcome (CASKI) | Potency (Es-2) | Potency (HeLa) | Potency (Hek293T) | Potency (JEG-3)

CCCNCCOc1ccc(NC(=O)c2c[nH]c3c2C(=O)CCC3)cc1F
inactive: max response (CRL-7250) -8.08% | max response (HEK293) -31.5% | max response (HaCat) -4.5% | max response (KB-3-1) 6.85% | outcome (NIH3T3 [1]) | outcome (NIH3T3 [2]) | Potency (C33A) | Potency (CAOV3) | outcome (CASKI) | Potency (Es-2) | Potency (HeLa) | Potency (Hek293T) | Potency (JEG-3)

CCNC(=O)OC1CCN(c2nncc3cc(OC)c(OC)cc23)CC1
inactive: max response (CRL-7250) -1.25% | max response (HEK293) 2.54% | max response (HaCat) -16.1% | outcome (KB-3-1) | outcome (NIH3T3 [1]) | outcome (NIH3T3 [2]) | Potency (C33A) | Potency (CAOV3) | outcome (CASKI) | Potency (Es-2) | Potency (HeLa) | Potency (Hek293T) | Potency (JEG-3)

C/C(=C\CCC(C)C1CC(O)C2(C)C3CCC4C(C)(C)C(OC5OCC(O)C(O)C5O)CCC45CC35CC(O)C12C)C(=O)O (centres undefined)
inactive: max response (CRL-7250) 3.53% | max response (HEK293) 0.956% | max response (HaCat) 3.75% | max response (KB-3-1) 9.72% | outcome (NIH3T3 [1]) | outcome (NIH3T3 [2]) inactive [at 17.4 µM] | Potency (C33A) | Potency (CAOV3) | outcome (CASKI) | Potency (Es-2) | Potency (HeLa) | Potency (Hek293T) | Potency (JEG-3)

O=C(/C=C/c1ccc(O)c(O)c1)O[C@@H]1[C@@H](O)[C@H](OC2CCCCC2O)O[C@H](CO)[C@H]1O (some centres undefined)
inactive: max response (CRL-7250) 4.08% | max response (HEK293) 1.79% | max response (HaCat) 2.85% | max response (KB-3-1) 9.07% | outcome (NIH3T3 [1]) | outcome (NIH3T3 [2]) inactive [at 17.4 µM] | Potency (C33A) | Potency (CAOV3) | outcome (CASKI) | Potency (Es-2) | Potency (HeLa) | Potency (Hek293T) | Potency (JEG-3)

CCC(=O)OCC(=O)[C@@]1(OC(=O)CC)[C@@H](C)C[C@H]2[C@@H]3CCC4=CC(=O)C=C[C@]4(C)[C@@]3(F)[C@@H](O)C[C@@]21C
inactive: max response (CRL-7250) -9.64% | max response (HEK293) -7.33% | max response (HaCat) -29.8% | outcome (KB-3-1) | outcome (NIH3T3 [1]) | outcome (NIH3T3 [2]) | Potency (C33A) | Potency (CAOV3) | outcome (CASKI) | Potency (Es-2) | Potency (HeLa) | Potency (Hek293T) | Potency (JEG-3)

COc1ccc(C(=O)NCc2cc(C(C)C)no2)cc1OC1CCN(C)CC1
inactive: max response (CRL-7250) -1.84% | max response (HEK293) -4.29% | max response (HaCat) 4.96% | max response (KB-3-1) -1.9% | outcome (NIH3T3 [1]) | outcome (NIH3T3 [2]) | Potency (C33A) | Potency (CAOV3) | outcome (CASKI) | Potency (Es-2) | Potency (HeLa) | Potency (Hek293T) | Potency (JEG-3)
